From PubChem BioAssay AID1745846 (National Center for Advancing Translational Sciences (NCATS), 2022)
About 30 (2%) of roughly 1,400 compounds were called active. Roughly 15% stayed inconclusive and do not appear here. Calls come from the whole dose curve; as a rule, active = well fitted inhibition curve with a large enough effect; inconclusive = small, poorly fitted or top-dose-only effect; inactive = flat fitted curve, though single readings scatter. The sample as a whole holds a higher share of actives than the screen did.
% is set by controls: 0 for no effect and ±100 for the full control effect; potency is the fitted concentration of half-maximal effect.

Test: Firefly Luciferase Counterscreen for Inhibitors of ATXN expression
Details: luminescence; series mostly up to 57.5 µM; activity change, negative = inhibition: at the top concentration
Source text: University of Utah School of Medicine, Salt Lake City, Utah
Spinocerebellar ataxia type 2 (SCA2) is a multisystem neurodegenerative disease caused by a dominantly acting mutation leading to expansion of a polyQ domain in the ataxin-2 protein (ATXN2). SCA2 patients develop progressive ataxia and later lose function in other neuronal systems. Prominent parkinsonian signs develop in some patients. Like many neurodegenerative disorders, no symptomatic or disease-modifying treatments are known.
The primary objective of the proposed research is to identify compounds inhibiting ATXN2 expression and to test them for efficacy in SCA2 mouse models. We have developed a cell-based assay paired with an in vivo mouse model using identical luciferase expression constructs. This approach takes advantage of an ATXN2-luciferase transgene, with the luciferase gene flanked by the upstream and downstream portions of the ATXN2 gene. Here we describe a 5-7 dose quantitative high thoroughput screen (qHTS) for compounds lowering ATXN2 expression. We screened the NIH Molecular Libraries Small Molecule Repository (MLSMR) and NCGC's mechanistically annotated (MIPE) and drug repurposing (NPC) collections of compounds for lowering expression of an ATXN2-luciferase reporter in HEK-293 cells. The assay is a multiplexed cell viability assay to ensure target reduction in the absence of cytotoxicity. Secondary qHTS assays included a CMV-luciferase reporter expressed in HEK-293 cells as well as a biochemical assay using recombinant luciferase to detect inhibitors of the reporter enzyme. Compounds that inhibit ATXN2 expression but is not cytotoxic were selected for confirmatory and secondary screens.
PROTOCOL TABLE (as described by Inglese J, Shamu CE and Guy RK. 2007)
SEQUENCE No. (e.g., 1, 2, 3, etc.); […] (e.g., Cells, Incubation, Reagent, etc.); VALUE; DESCRIPTION.
2; Compounds; 23 nL; Kalypsis pintool (Wako USA) equipped with a 1536-well pin head.
3; Enzyme; 1 uL; recombinant firefly luciferase (prepared in 50 mM Tris HCl pH7.5, 10 mM MgCl2, 0.05% BSA, 0.01% Tween20) at final concentration of 10 nM. Wells containing buffer only were used as control (set as 100% inhibition when normalizing data).
4; Incubation; 10 min; room temperature.
5; Detection; Luminescence; Viewlux plate reader (PerkinElmer).
NOTES (numbers refer to Sequence numbers above)
1. Luciferase substrate is added to 1536 well, Greiner white assay plate. Evaporation was prevented by covering assay plates with metal lids containing holes to allow gas diffusion.
2. Compounds were added in a dose response manner with the final concentrations of 57, 11.4, 2.28, 0.46, 0.091, 0.018, 0.0037 uM. Vehicle-only plates, with DMSO being pin-transferred to columns 5-48, were inserted uniformly at the beginning and the end of each library to monitor and record any shifts in assay performance.
3. Recombinant firefly luciferase (10 nM final concentration) is added to the assay plate.
5. End-point luminescence is then measured on the Viewlux (PerkinElmer) imager equipped with a clear emission filter using a 2 sec exposure.
Inglese J, Shamu CE and Guy RK, Reporting data from high throughput screening of small molecule libraries, Nature Chemical Biology, 2007, 3(8): 438-441. doi.org/10.1038/nchembio0807-438.
With `CC1CCCN(c2ncnc3c2cnn3-c2ccc(Cl)cc2)C1` (stereo unspecified) the Potency was 0.0891 µM (active). With `COc1ccccc1N(CC(=O)N/N=C/c1c(O)ccc2ccccc12)S(C)(=O)=O` the “activity change, negative = inhibition” value was -10.5% (inactive). With `Cc1cc(O)c(C)c(O)c1/C=N/NC(=O)c1cccnc1` the “activity change, negative = inhibition” value was -2.83% (inactive). In the case of `CC(C)C1C(=O)N(Cc2cn(CCC3OCCO3)nn2)CCS(=O)(=O)N1Cc1ccc(-c2ccc(Cl)cc2)cc1` (stereo unspecified), the “activity change, negative = inhibition” value is reported as -3.28% (inactive). For `C/C(=C\C(=O)c1ccc(Br)cc1)NNC(=O)c1ccc(O)cc1`, the “activity change, negative = inhibition” value was 2.14% (inactive). In the case of `COc1cc(/C=N\NC(=O)CC#N)ccc1OC/C=C/c1ccccc1`, the “activity change, negative = inhibition” value is reported as -3.57% (inactive). For `CC(=O)Nc1ccc(N(CC(O)Cn2c3ccccc3c3ccccc32)S(=O)(=O)c2ccc(C)cc2)cc1` (stereo unspecified), the “activity change, negative = inhibition” value was 1.22% (inactive). For `CCCCn1c(=N)n(CCOc2ccc(C)cc2)c2ccccc21`, the “activity change, negative = inhibition” value was 2.78% (inactive). In the case of `COC(=O)c1sc(NC(=O)c2ccc(OC)cc2OC)nc1C`, the Potency is reported as 0.1 µM (active). In the case of `CN(C)CCCN(C(=O)c1ccco1)c1nc2ccc(Br)cc2s1`, the “activity change, negative = inhibition” value is reported as -9.87% (inactive). With `COc1cccc(NC(=S)/C(=C(\[O-])c2cc(C)n(-c3ccccc3F)c2C)[n+]2ccc(N(C)C)cc2)c1` the Potency was 15.8 µM (active). With `O=C(N/N=C/c1cc([N+](=O)[O-])ccc1O)c1c[nH]c2ccccc12` the “activity change, negative = inhibition” value was -4.35% (inactive). For `CC(=O)Nc1cccc(-c2ccnc3c2CC(C)(C(=O)Nc2cccc(Oc4ccccc4)c2)O3)c1` (stereo unspecified), the “activity change, negative = inhibition” value was -1.45% (inactive). For `Fc1ccc(Nc2nnc(C(F)(F)F)s2)cc1Cl`, the “activity change, negative = inhibition” value was -13.2% (inactive). For `Cc1ccc(C2CC(=O)Nc3c2ccc2ccccc32)cc1[N+](=O)[O-]` (stereo unspecified), the “activity change, negative = inhibition” value was -4.69% (inactive). In the case of `Cc1sc2ncnc(NCC(O)c3ccc([N+](=O)[O-])cc3)c2c1C` (stereo unspecified), the “activity change, negative = inhibition” value is reported as -0.514% (inactive). With `CC(=O)Nc1cccc(-c2ccnc3c2CC(C)(C(=O)Nc2ccc(Cl)c(C(F)(F)F)c2)O3)c1` (stereo unspecified) the “activity change, negative = inhibition” value was -1.06% (inactive). In the case of `Cc1cc(C(=O)N/N=C/c2ccc([N+](=O)[O-])s2)n[nH]1`, the “activity change, negative = inhibition” value is reported as -6.06% (inactive). In the case of `CC1=NN(c2nc3ccccc3[nH]2)C(=O)C1Cc1ccccc1` (stereo unspecified), the Potency is reported as 25.1 µM (active). In the case of `O=C(N/N=C/c1ccc([N+](=O)[O-])s1)c1ccccc1`, the “activity change, negative = inhibition” value is reported as -19.8% (inactive). In the case of `Cn1ncc2c(N3CCN(c4ccc(Cl)c(Cl)c4)CC3)ncnc21`, the “activity change, negative = inhibition” value is reported as -0.373% (inactive). With `CN1CCC(N(C)S(=O)(=O)c2ccc(NC(=O)COc3ccc(Br)cc3Cl)cc2)CC1` the “activity change, negative = inhibition” value was -14.6% (inactive). In the case of `Cc1ccc(/C=C2/CNC/C(=C/c3ccc(C)cc3)C2=O)cc1`, the “activity change, negative = inhibition” value is reported as -13% (inactive). In the case of `O=C(CCCN1C(=O)/C(=C/c2ccccc2Cl)SC1=S)NNC(=O)c1ccc(Cl)cc1Cl`, the “activity change, negative = inhibition” value is reported as 4.34% (inactive). With `Cc1cc(/C=N/n2c(COc3ccccc3)nc3ccccc3c2=O)c(O)c([N+](=O)[O-])c1` the Potency was 15.8 µM (active). For `COCCCNCCCOc1ccc(Cl)cc1C(C)(C)C`, the “activity change, negative = inhibition” value was 1.71% (inactive).
